# Values joined by “and” are separate entries in the source; they are usually repeats but may differ in a detail not shown here. Equal values may be shown once. Inconclusive results are not listed. Entries that show only a call come without a potency. Unmarked numbers belong to inactive results. Active and inactive are the calls of the source. Calls follow the shape of the dose curve; as a rule, active = well fitted curve in the direction sought with a large enough effect; inconclusive = small, poorly fitted or top-dose-only effect, or another doubt; inactive = no such curve, though single readings can be large; an effect the other way counts as inactive or inconclusive.
# Experiments:
# [1] = system: KB-3-1; assay: Cytotoxic Profiling of Annotated Libraries Using Quantitative High-Throughput Screening (AID 1296008); conditions: Five cell lines viability, CellTiter-Glo ATP luminescence, 48-72 h; max response: hits give low values; also: nearly all actives have a fitted effect of over 60% in size; also: potency is read from the fitted curve at half-maximal effect
# How it was run: (§1)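 Cytotoxicity was measured as CellTiter-Glo ATP luminescence, read after 10 min at room temperature. Compound treatment of the cells lasted 48 or 72 hr at 37 degrees Celsius in a qHTS format.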
# [2] = system: NIH3T3; assay: as above; conditions: Five cell lines viability, CellTiter-Glo ATP luminescence, 48-72 h; max response: hits give low values
# How it was run: as §1
# [3] = system: HACAT; assay: qHTS assay to identify novel small-molecules to repurpose for Merkel cell carcinoma treatment (AID 1296009); conditions: MCC and control cell lines, CellTiter-Glo viability, 72 h; at 44.8 µM (top of the series) unless noted; also: nearly all actives have a fitted effect of over 60% in size
# How it was run: (§2)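 After compound transfer in DMSO, plates were kept 72 hr at 37 degree celsius. Luminescent ATP signal from CellTiter-Glo served as viability measure, normalized against DMSO and no-cell controls.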
# [4] = system: HEK293T; assay: as above; conditions: MCC and control cell lines, CellTiter-Glo viability, 72 h; series mostly up to 44.8 µM
# How it was run: as §2
# [5] = system: C33A; assay: Primary qHTS to identify gynecologic anti-cancer compounds using libraries of approved drugs and bioactive compounds (AID 1345084); conditions: Gynecologic cancer cell panel viability, ATPlite luminescence, 48 h; series mostly up to 57.5 µM; also: nearly all actives have a fitted effect of over 55% in size
# How it was run: (§3)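 ATP-based viability (ATPlite), 1,000 cells/well, 16 h pre-incubation, 48 h compound at 37 C, 5% CO2, 15 min RT before read.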
# [6] = system: CASKI; assay: as above; conditions: Gynecologic cancer cell panel viability, ATPlite luminescence, 48 h; series mostly up to 57.5 µM
# How it was run: as §3
# [7] = system: Es-2; assay: as above; conditions: Gynecologic cancer cell panel viability, ATPlite luminescence, 48 h; series mostly up to 57.5 µM
# How it was run: as §3
# [8] = system: HeLa; assay: as above; conditions: Gynecologic cancer cell panel viability, ATPlite luminescence, 48 h; series mostly up to 57.5 µM
# How it was run: as §3
# [9] = system: Hek293T; assay: as above; conditions: Gynecologic cancer cell panel viability, ATPlite luminescence, 48 h, control line for the selectivity index; series mostly up to 57.5 µM
# How it was run: as §3
# [10] = system: JEG-3; assay: as above; conditions: Gynecologic cancer cell panel viability, ATPlite luminescence, 48 h; series mostly up to 57.5 µM
# How it was run: as §3
# [11] = system: OV90; assay: as above; conditions: Gynecologic cancer cell panel viability, ATPlite luminescence, 48 h; series mostly up to 57.5 µM
# How it was run: as §3
# [12] = system: PA-1; assay: as above; conditions: Gynecologic cancer cell panel viability, ATPlite luminescence, 48 h; series mostly up to 57.5 µM
# How it was run: as §3
# [13] = system: NIH3T3; assay: qHTS assay to identify novel small-molecules to repurpose for Merkel cell carcinoma treatment (AID 1296009); conditions: MCC and control cell lines, CellTiter-Glo viability, 72 h; at 44.8 µM (top of the series) unless noted; also: nearly all actives have a fitted effect of over 60% in size
# How it was run: as §2
# [14] = system: CAOV3; assay: Primary qHTS to identify gynecologic anti-cancer compounds using libraries of approved drugs and bioactive compounds (AID 1345084); conditions: Gynecologic cancer cell panel viability, ATPlite luminescence, 48 h; series mostly up to 57.5 µM; also: nearly all actives have a fitted effect of over 55% in size
# How it was run: as §3
compound,measurement,setting,value
COc1ccc(/C=C/C(=O)O[C@@H]2[C@@H](O)[C@H](C)O[C@@H](OC3C4C=COC(O[C@@H]5O[C@H](CO)[C@@H](O)[C@H](O)[C@H]5O)C4C4(CO)OC34)[C@@H]2O)cc1OC (stereo partly drawn),max response,[1],-0.119%
same,max response,[2],0.929%
same,outcome,[3],inactive [at 17.4 µM]
same,Potency,[4],inactive
same,Potency,[5],inactive
same,Potency,[6],inactive
same,Potency,[7],inactive
same,Potency,[8],inactive
same,Potency,[9],inactive
same,Potency,[10],inactive
same,Potency,[11],inactive
same,Potency,[12],inactive
CCOC(=O)[C@H](CCc1ccccc1)N[C@@H](C)C(=O)N1C2CCCCC2C[C@H]1C(=O)O (stereo partly drawn),max response,[1],6.12%
same,outcome,[2],inactive
same,outcome,[3],inactive
same,Potency,[4],inactive
same,Potency,[5],inactive
same,Potency,[6],inactive
same,Potency,[7],inactive
same,Potency,[8],inactive
same,Potency,[9],inactive
same,Potency,[10],inactive
same,Potency,[11],inactive
same,Potency,[12],inactive
CC(/C=C/[C@]1(O)[C@@]2(C)CO[C@@]1(C)C[C@@H](O)C2)=C\C(=O)O[C@@H]1O[C@H](CO)[C@@H](O)[C@H](O)[C@H]1O,outcome,[1],inactive
same,outcome,[2],inactive
same,Potency,[4],inactive
same,outcome,[13],inactive [at 17.4 µM]
same,Potency,[5],inactive
same,Potency,[14],inactive
same,Potency,[6],inactive
same,Potency,[7],inactive
same,Potency,[8],inactive
same,Potency,[9],inactive
same,Potency,[10],inactive
same,Potency,[11],inactive
same,Potency,[12],inactive
CCC/C=C/C(=O)O[C@H]1CC(C)(C)CC2[C@]13[C@H](O)O[C@@]21CCC2[C@@]4(C)CC[C@H](O[C@@H]5O[C@H](C(=O)O)[C@@H](O)[C@H](O[C@@H]6O[C@H](CO)[C@H](O)[C@H](O)[C@H]6O[C@@H]6O[C@@H](C)[C@H](O)[C@@H](O)[C@H]6O[C@@H]6OC[C@](O)(CO)[C@H]6O)[C@H]5O[C@@H]5O[C@H](CO)[C@H](O)[C@H](O)[C@H]5O)C(C)(C)C4CC[C@@]2(C)[C@]1(C)C[C@H]3OC(C)=O (stereo partly drawn),max response,[1],6.11%
same,max response,[2],0.954%
same,outcome,[3],inactive [at 9.27 µM]
same,outcome,[4],inactive [at 9.27 µM]
same,"activity change, negative = cytotoxicity",[5],-4.15% [at 6.55 µM]
same,"activity change, negative = cytotoxicity",[6],2.37% [at 6.55 µM]
same,"activity change, negative = cytotoxicity",[7],2.55% [at 6.55 µM]
same,"activity change, negative = cytotoxicity",[8],-1.33% [at 6.55 µM]
same,"activity change, negative = cytotoxicity",[9],-6.65% [at 6.55 µM]
same,"activity change, negative = cytotoxicity",[10],-6.17% [at 6.55 µM]
same,"activity change, negative = cytotoxicity",[11],-0.93% [at 6.55 µM]
same,"activity change, negative = cytotoxicity",[12],-0.307% [at 6.55 µM]
CC(=O)N1c2ccccc2C2(O)CC3C(=O)NC(CC(C)C)C(=O)N3C12 (stereo not drawn),max response,[1],2.12%
same,max response,[2],1.77%
same,outcome,[3],inactive
same,Potency,[4],inactive
same,Potency,[5],inactive
same,Potency,[6],inactive
same,Potency,[7],inactive
same,Potency,[8],inactive
same,Potency,[10],inactive
same,Potency,[11],inactive
same,Potency,[12],inactive
Cc1coc2c1CC1OC1(C)CCC1OC1(C)C2 (stereo not drawn),max response,[1],8.78%
same,outcome,[2],inactive
same,Potency,[4],inactive
same,outcome,[13],inactive
same,Potency,[5],inactive
same,Potency,[14],inactive
same,Potency,[6],inactive
same,Potency,[7],inactive
same,Potency,[8],inactive
same,Potency,[9],inactive
same,Potency,[10],inactive
same,Potency,[11],inactive
same,Potency,[12],inactive
CC(C)=CCC[C@](C)(O[C@@H]1O[C@H](CO[C@@H]2OC[C@@H](O)[C@H](O)[C@H]2O)[C@@H](O)[C@H](O)[C@H]1O)[C@H]1CC[C@]2(C)[C@@H]1[C@H](O)C[C@@H]1[C@@]3(C)CC[C@H](O[C@@H]4O[C@H](CO)[C@@H](O)[C@H](O)[C@H]4O[C@@H]4O[C@H](CO)[C@@H](O)[C@H](O)[C@H]4O)C(C)(C)[C@@H]3CC[C@]12C,outcome,[1],inactive
same,outcome,[2],inactive
same,Potency,[4],inactive
same,outcome,[13],inactive [at 17.4 µM]
same,Potency,[5],inactive
same,Potency,[14],inactive
same,Potency,[6],inactive
same,Potency,[7],inactive
same,Potency,[8],inactive
same,Potency,[9],inactive
same,Potency,[10],inactive
same,Potency,[11],inactive
C[C@@H]1C[C@H](O)/C=C/[C@H](O)[C@@H](O)CC(=O)O1,outcome,[1],inactive
same,outcome,[2],inactive
same,Potency,[4],inactive
same,outcome,[13],inactive
same,Potency,[5],inactive
same,Potency,[14],inactive
same,Potency,[6],inactive
same,Potency,[7],inactive
same,Potency,[8],inactive
same,Potency,[9],inactive
same,Potency,[10],inactive
same,Potency,[11],inactive
same,Potency,[12],inactive
C[C@@H]1O[C@@H](O[C@H]2[C@H](O[C@H]3[C@H](O[C@H]4CC[C@@]5(C)C(CC[C@]6(C)C5CC=C5[C@@H]7CC(C)(C(=O)O)C[C@@H](O)[C@]7(C)CC[C@]56C)[C@@]4(C)CO)O[C@H](C(=O)O)[C@@H](O)[C@@H]3O)O[C@H](CO)[C@H](O)[C@@H]2O)[C@H](O)[C@H](O)[C@H]1O (stereo partly drawn),outcome,[1],inactive
same,max response,[2],-3.63%
same,outcome,[3],inactive [at 9.27 µM]
same,outcome,[4],inactive [at 9.27 µM]
same,"activity change, negative = cytotoxicity",[5],4.66% [at 11.6 µM]
same,"activity change, negative = cytotoxicity",[6],2.76% [at 11.6 µM]
same,"activity change, negative = cytotoxicity",[7],6.95% [at 11.6 µM]
same,"activity change, negative = cytotoxicity",[8],4.42% [at 11.6 µM]
same,"activity change, negative = cytotoxicity",[9],-2.11% [at 11.6 µM]
same,"activity change, negative = cytotoxicity",[10],-9.71% [at 11.6 µM]
same,"activity change, negative = cytotoxicity",[11],0.848% [at 11.6 µM]
same,"activity change, negative = cytotoxicity",[12],3.43% [at 11.6 µM]
CC(C(=O)O)C1CCC2(C)C3C(=O)C=C4C(CCC(=O)C4(C)C)C3(C)CCC12C (stereo not drawn),outcome,[1],inactive
same,outcome,[2],inactive
same,Potency,[4],inactive
same,outcome,[13],inactive [at 17.4 µM]
same,Potency,[5],inactive
same,Potency,[14],inactive
same,Potency,[6],inactive
same,Potency,[7],inactive
same,Potency,[8],inactive
same,Potency,[9],inactive
same,Potency,[10],inactive
same,Potency,[11],inactive
same,Potency,[12],inactive
CC(=O)OC1C=C(C(=O)O)C2(CO)CCC(C)C(C)(CCc3ccoc3)C2C1 (stereo not drawn),outcome,[1],inactive
same,outcome,[2],inactive
same,outcome,[3],inactive [at 17.4 µM]
same,Potency,[4],inactive
same,Potency,[5],inactive
same,Potency,[6],inactive
same,Potency,[7],inactive
same,Potency,[8],inactive
same,Potency,[9],inactive
same,Potency,[10],inactive
same,Potency,[11],inactive
same,Potency,[12],inactive
CC1(C)CC2C(O)C3=C(CC(C)(O)C2C1)C(=O)OC3O (stereo not drawn),max response,[1],5.32%
same,outcome,[2],inactive
same,outcome,[3],inactive
same,Potency,[4],inactive
same,Potency,[5],inactive
same,Potency,[6],inactive
same,Potency,[7],inactive
same,Potency,[8],inactive
same,Potency,[9],inactive
same,Potency,[10],inactive
same,Potency,[11],inactive
same,Potency,[12],inactive
CN(NC(=O)CC(=O)NN(C)C(=S)c1ccccc1)C(=S)c1ccccc1,Potency,[1],36.6 nM (active)
same,Potency,[2],51.7 nM (active) and 26.3 nM (active)
same,outcome,[3],inactive
same,Potency,[6],inactive
same,Potency,[7],inactive
same,Potency,[8],inactive
same,Potency,[9],inactive
same,Potency,[10],inactive
CC(=O)O[C@@]1(C)C[C@@H](O)[C@]2(O)C=CO[C@@H](O[C@@H]3O[C@H](CO)[C@@H](O)[C@H](O)[C@H]3O)[C@@H]21,outcome,[1],inactive
same,outcome,[2],inactive
same,Potency,[4],inactive
same,outcome,[13],inactive [at 17.4 µM]
same,Potency,[5],inactive
same,Potency,[14],inactive
same,Potency,[6],inactive
same,Potency,[7],inactive
same,Potency,[8],inactive
same,Potency,[9],inactive
same,Potency,[10],inactive
same,Potency,[11],inactive
same,Potency,[12],inactive

# From PubChem BioAssay (NCATS)
